Several values for one entry are separate records, joined by “and”; a condition that tells them apart may be missing. Equal values may be shown once. More than one record can exist for a structure, and the calls need not agree. Activity calls are given as the source filed them. Entries that show only a call come without a potency. Unless noted, the call rests on the fitted dose curve; in most records, active means well fitted curve in the direction sought with a large enough effect in the repeat runs; inconclusive means weak or mixed curves; inactive means no such curve, though single readings can be large; an effect the other way counts as inactive or inconclusive.
Assays:
[1] = qHTS assay to identify small molecule antagonists of the glucocorticoid receptor (GR) signaling pathway - cell viability counter screen (AID 720693); further: nearly all actives have a fitted effect of over 55% in size; further: potency means the concentration at half of the fitted maximal effect
[2] = qHTS assay for identifying genotoxic compounds that show differential cytotoxicity against isogenic chicken DT40 cell lines with known DNA damage response pathways - wild type cell line (AID 743012); further: nearly all actives have a fitted effect of over 60% in size; further: potency means the concentration at half of the fitted maximal effect
Method in brief: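 Quantitative HTS on parental DT40 cells: 40 h compound treatment at 37 C/5% CO2, with viability then determined by CellTiter-Glo luminescence. Values serve as the DNA repair-proficient reference for differential cytotoxicity.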

[3] = qHTS assay for identifying genotoxic compounds that show differential cytotoxicity against isogenic chicken DT40 cell lines with known DNA damage response pathways - Rev3 mutant cell line (AID 743014); further: nearly all actives have a fitted effect of over 55% in size; further: potency means the concentration at half of the fitted maximal effect
[4] = qHTS assay for identifying genotoxic compounds that show differential cytotoxicity against isogenic chicken DT40 cell lines with known DNA damage response pathways - Rad54/Ku70 mutant cell line (AID 743015); further: nearly all actives have a fitted effect of over 60% in size; further: potency means the concentration at half of the fitted maximal effect
[5] = qHTS assay to identify small molecule antagonists of the thyroid receptor (TR) signaling pathway - cell viability counter screen (AID 743064); further: nearly all actives have a fitted effect of over 50% in size; further: potency means the concentration at half of the fitted maximal effect
Method in brief: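 Fluorescence from CellTiter-Fluor, added after 23.5 h exposure at 37 °C, reported viability of GH3.TRE-Luc cells co-treated with compound and 1 nM T3. Measured in the same wells as the luciferase TR readout.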

[6] = qHTS assay to identify small molecule antagonists of the thyroid receptor (TR) signaling pathway (AID 743065); further: nearly all actives have a fitted effect of over 55% in size; further: potency means the concentration at half of the fitted maximal effect
Method in brief: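 GH3.TRE-Luc rat pituitary cells (two TREs driving luciferase) were dosed with compound, then stimulated with 1 nM T3 (final) for 23.5 h at 37 C. ONE-Glo luminescence was the read-out, with CellTiter-Fluor fluorescence as the cytotoxicity counter-screen.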

[7] = biological target: Estrogen receptor (Homo sapiens) (UniProt P03372); experiment: qHTS assay to identify small molecule antagonists of the estrogen receptor alpha (ER-alpha) signaling pathway (AID 743069; active means well fitted curve in the direction sought with a large enough effect in the signal ratio in the repeat runs, not every such curve was filed as active; inconclusive means weak or mixed curves, or effect the other way; inactive means no such curve, though single readings can be large or run the other way; the % refers to the signal ratio; further: potency means the concentration at half of the fitted maximal effect)
Estrogen receptor (Homo sapiens), sequence (P03372 whole entry, looked up): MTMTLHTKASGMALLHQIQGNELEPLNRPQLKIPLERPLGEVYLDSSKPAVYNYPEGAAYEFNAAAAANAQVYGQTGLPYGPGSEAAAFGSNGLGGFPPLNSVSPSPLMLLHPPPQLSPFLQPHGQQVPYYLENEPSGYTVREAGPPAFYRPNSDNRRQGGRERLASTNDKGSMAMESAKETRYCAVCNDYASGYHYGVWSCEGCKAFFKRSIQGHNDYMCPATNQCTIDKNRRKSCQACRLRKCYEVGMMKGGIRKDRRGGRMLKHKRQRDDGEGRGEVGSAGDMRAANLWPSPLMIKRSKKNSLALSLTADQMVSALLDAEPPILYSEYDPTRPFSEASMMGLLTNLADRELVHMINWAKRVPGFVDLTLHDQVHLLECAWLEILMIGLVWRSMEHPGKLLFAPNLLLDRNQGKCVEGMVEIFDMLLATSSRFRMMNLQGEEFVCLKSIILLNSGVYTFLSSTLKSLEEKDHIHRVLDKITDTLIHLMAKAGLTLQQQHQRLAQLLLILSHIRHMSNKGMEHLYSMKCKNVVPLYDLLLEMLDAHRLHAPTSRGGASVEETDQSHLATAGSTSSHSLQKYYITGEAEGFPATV
Method in brief: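 Reporter cells (ER-alpha-bla, HEK293 background) are conditioned overnight in stripped-serum medium (2% charcoal-stripped FBS). Compound and 17beta-estradiol exposure runs 18 hr at 37C, 5% CO2.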

[8] = biological target: Estrogen receptor (Homo sapiens) (UniProt P03372); experiment: qHTS assay to identify small molecule agonists of the estrogen receptor alpha (ER-alpha) signaling pathway (AID 743075; calls by dose curve;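 further: HEK293 GripTite cells with ER-alpha and UAS-driven beta-lactamase reporter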); conditions: HEK293 ER-alpha-UAS-bla, beta-lactamase FRET ratio, 18 h; activation: at 70.1 µM (top of the series)
[9] = biological target: Estrogen receptor (Homo sapiens) (UniProt P03372); experiment: qHTS assay to identify small molecule agonists of the estrogen receptor alpha (ER-alpha) signaling pathway using the BG1 cell line (AID 743079); conditions: BG1Luc4E2 cells, ERE-luciferase agonist, 22 h; further: nearly all actives have a fitted effect of over 20% in size
[10] = qHTS assay to identify small molecule antagonists of the estrogen receptor alpha (ER-alpha) signaling pathway using the BG1 cell line (AID 743080; calls by dose curve;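 further: BG1 cells stimulated with 17beta-estradiol alongside compound; nearly all actives have a fitted effect of over 25% in size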; further: potency means the concentration at half of the fitted maximal effect)
Method in brief: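 Readout is ONE-Glo luminescence, taken 30 min at room temperature after reagent addition, preceded by a CellTiter-Fluor viability read; BG1-Luc-4E2 cells had received compound and 17beta-estradiol for 21.5 h at 37 C.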

[11] = qHTS assay to identify small molecule antagonists of the estrogen receptor alpha (ER-alpha) signaling pathway using the BG1 cell line - cell viability counter screen (AID 743081);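 further: compound given together with 17beta-estradiol as the ER stimulus; nearly all actives have a fitted effect of over 45% in size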; further: potency means the concentration at half of the fitted maximal effect
Aromatase (Homo sapiens) = Aromatase (Homo sapiens) (UniProt P11511); experiment: qHTS assay to identify aromatase inhibitors (AID 743083); further: nearly all actives have a fitted effect of over 55% in size; further: potency means the concentration at half of the fitted maximal effect
Aromatase (Homo sapiens), sequence (P11511 whole entry, looked up): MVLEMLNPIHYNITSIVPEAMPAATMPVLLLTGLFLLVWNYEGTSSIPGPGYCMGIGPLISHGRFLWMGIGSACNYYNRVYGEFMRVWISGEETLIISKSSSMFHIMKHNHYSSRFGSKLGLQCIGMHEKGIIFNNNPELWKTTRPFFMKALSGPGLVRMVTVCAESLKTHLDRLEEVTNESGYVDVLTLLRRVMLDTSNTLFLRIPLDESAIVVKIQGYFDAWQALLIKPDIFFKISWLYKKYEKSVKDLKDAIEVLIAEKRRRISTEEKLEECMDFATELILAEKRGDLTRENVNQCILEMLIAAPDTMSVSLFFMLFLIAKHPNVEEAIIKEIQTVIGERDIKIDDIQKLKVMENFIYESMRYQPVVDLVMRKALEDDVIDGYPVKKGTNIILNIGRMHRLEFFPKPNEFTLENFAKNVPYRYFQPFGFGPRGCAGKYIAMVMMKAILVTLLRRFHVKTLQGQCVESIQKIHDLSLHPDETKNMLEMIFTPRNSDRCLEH

[12] = qHTS assay to identify small molecule antagonists of the androgen receptor (AR) signaling pathway using the MDA cell line - cell viability counter screen (AID 743041; further: nearly all actives have a fitted effect of over 45% in size)
Method in brief: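 Same-well cytotoxicity was assessed by CellTiter-Fluor in MDA-kb2 AR-luc cells after 16 h of compound treatment under R1881 agonism.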

[13] = test system: thyroid hormone receptor (rat, GH3 cells); experiment: qHTS assay to identify small molecule agonists of the thyroid receptor (TR) signaling pathway (AID 743066; calls by dose curve)
[14] = qHTS assay to identify small molecule antagonists of the estrogen receptor alpha (ER-alpha) signaling pathway - cell viability counter screen (AID 743074; calls by dose curve;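 further: HEK293 cells carrying ER-alpha-UAS-bla reporter stimulated with 17beta-estradiol; nearly all actives have a fitted effect of over 45% in size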; further: potency means the concentration at half of the fitted maximal effect)
[15] = qHTS assay to identify small molecule antagonists of the androgen receptor (AR) signaling pathway - cell viability counter screen (AID 743033; further: nearly all actives have a fitted effect of over 45% in size; further: potency means the concentration at half of the fitted maximal effect)
[16] = biological target: Androgen receptor (Homo sapiens) (UniProt P10275); experiment: qHTS assay to identify small molecule agonists of the androgen receptor (AR) signaling pathway using the MDA cell line (AID 743040; further: nearly all actives have a fitted effect of over 20% in size)
Androgen receptor (Homo sapiens), sequence (P10275 whole entry, looked up): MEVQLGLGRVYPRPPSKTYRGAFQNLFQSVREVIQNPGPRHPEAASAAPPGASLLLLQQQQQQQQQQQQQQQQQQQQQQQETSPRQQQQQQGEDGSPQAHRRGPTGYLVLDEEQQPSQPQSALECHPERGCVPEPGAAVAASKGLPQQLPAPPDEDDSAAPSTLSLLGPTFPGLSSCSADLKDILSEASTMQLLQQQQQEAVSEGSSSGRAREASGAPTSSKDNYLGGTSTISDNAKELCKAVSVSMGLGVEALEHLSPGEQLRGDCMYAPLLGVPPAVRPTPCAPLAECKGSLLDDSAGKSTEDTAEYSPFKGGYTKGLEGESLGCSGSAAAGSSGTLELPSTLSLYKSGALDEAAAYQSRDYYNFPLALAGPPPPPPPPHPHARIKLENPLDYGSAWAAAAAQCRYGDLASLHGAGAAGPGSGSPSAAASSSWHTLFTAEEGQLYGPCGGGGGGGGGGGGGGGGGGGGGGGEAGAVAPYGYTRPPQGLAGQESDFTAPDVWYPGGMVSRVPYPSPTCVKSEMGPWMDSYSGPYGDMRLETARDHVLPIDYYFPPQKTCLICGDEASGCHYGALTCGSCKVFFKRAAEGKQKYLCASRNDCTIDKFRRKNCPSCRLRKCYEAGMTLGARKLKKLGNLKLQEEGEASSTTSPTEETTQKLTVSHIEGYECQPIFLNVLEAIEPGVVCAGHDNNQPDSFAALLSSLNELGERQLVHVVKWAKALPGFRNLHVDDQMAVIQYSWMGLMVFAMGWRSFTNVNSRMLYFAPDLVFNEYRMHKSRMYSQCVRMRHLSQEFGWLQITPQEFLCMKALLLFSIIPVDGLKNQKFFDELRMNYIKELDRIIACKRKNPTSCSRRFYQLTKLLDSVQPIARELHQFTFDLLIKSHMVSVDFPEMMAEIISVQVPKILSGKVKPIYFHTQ
Method in brief: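 Human breast carcinoma MDA-kb2 reporter cells (MMTV-luc, AR/GR elements) were treated for 16 h at 37C in 0% CO2 following a 5 h settling period. Signal was quantified by ONE-Glo luminescence.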

[17] = biological target: Androgen receptor (Homo sapiens) (UniProt P10275); experiment: qHTS assay to identify small molecule antagonists of the androgen receptor (AR) signaling pathway using the MDA cell line (AID 743042)
Method in brief: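 MDA-kb2 breast carcinoma cells carrying MMTV-luciferase (AR/GR responsive) were co-treated with compounds and the agonist R1881 for 16 h at 37C. Inhibition read as ONE-Glo luminescence; CellTiter-Fluor fluorescence measured in parallel for cytotoxicity.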

[18] = biological target: Androgen receptor (Homo sapiens) (UniProt P10275); experiment: qHTS assay to identify small molecule antagonists of the androgen receptor (AR) signaling pathway (AID 743035; active means well fitted inhibition curve with a large enough effect in the signal ratio in the repeat runs, not every such curve was filed as active; inconclusive means weak or mixed curves, or effect the other way; inactive means no such curve, though single readings can be large or run the other way; the % refers to the signal ratio; further: potency means the concentration at half of the fitted maximal effect)
Method in brief: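 Cell line: GeneBLAzer AR-UAS-bla GripTite (HEK293). Stimulus: R1881 added after compound. Exposure: 16 h, 37C, 5% CO2. Readout: LiveBLAzer B/G FRET fluorescence after 2 h at room temperature.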

COCCCC/C(=N\OCCN)c1ccc(C(F)(F)F)cc1
Potency [1]: inactive | Potency [2]: 6.68 µM (active) | Potency [3]: 9.44 µM (active) | Potency [4]: 10.6 µM (active) | Potency [5]: 13.3 µM (active) | Potency [6]: 11.9 µM (active) | Potency [7]: inactive | Potency [8]: inactive | activation ([9]; at 70.3 µM (top of the series)): -27% (inactive) | Potency [10]: inactive | Potency [11]: inactive | Potency (Aromatase (Homo sapiens)): 21.1 µM (active)

O=C1CCCCCN1SSN1CCCCCC1=O
Potency [1]: inactive | Potency [2]: 13.7 µM (active) | Potency [3]: 19.3 µM (active) | Potency [4]: 15.4 µM (active) | Potency [12]: inactive | Potency [6]: 27.3 µM (active) | Potency [13]: inactive | Potency [14]: inactive | Potency [8]: inactive | activation ([9]; at 70.3 µM (top of the series)): -12.6% (inactive) | Potency [10]: inactive | Potency [11]: inactive

Cc1[nH]cnc1C[C@H]1CCc2c(C)c3ccccc3n2C1=O
Potency [1]: inactive | Potency [2]: 13.3 µM (active) and 26.6 µM (active) | Potency [3]: 29.8 µM (active) and 21.2 µM (active) | Potency [4]: 23.7 µM (active) | Potency [12]: inactive | Potency [5]: 13.3 µM (active) | Potency [6]: 23.7 µM (active) and 13.3 µM (active) | Potency [14]: inactive | Potency [11]: inactive | Potency (Aromatase (Homo sapiens)): inactive

Oc1ccc2cc(SSc3ccc4cc(O)ccc4c3)ccc2c1
Potency [1]: inactive | Potency [2]: 24.3 µM (active) | Potency [3]: 19.4 µM (active) and 21.7 µM (active) | Potency [4]: 24.4 µM (active) and 27.3 µM (active) | Potency [12]: inactive | Potency [5]: inactive and 61.1 µM (active) | Potency [13]: inactive | Potency [14]: inactive | Potency [11]: inactive

O=CC=C(c1ccccc1)c1ccccc1
Potency [1]: inactive | Potency [2]: 38.9 µM (active) | Potency [3]: 27.5 µM (active) | Potency [4]: 17.4 µM (active) | Potency [15]: 22.1 µM (active) | Potency [5]: 34.7 µM (active) | Potency [6]: 13.8 µM (active) | Potency [13]: inactive | Potency [7]: 27.8 µM [inconclusive] (active) | Potency [8]: inactive | activation ([9]; at 95 µM (top of the series)): -5.89% (inactive) | Potency [10]: 69.1 µM (active) | Potency [11]: inactive

CCN(Cc1cccnc1)C(=O)c1cccc(Cl)c1[C@]1(C)C(=O)N(Cc2ccc(OC)cc2OC)c2ccc(Cl)cc21
Potency [1]: inactive | Potency [2]: 5.09 µM (active) | Potency [3]: 7.19 µM (active) | Potency [4]: 5.09 µM (active) | Potency [16]: inactive | Potency [17]: 12.8 µM (active) | Potency [5]: 4.54 µM (active) | Potency [6]: 2.55 µM (active) | Potency [13]: inactive | Potency [14]: inactive | Potency (Aromatase (Homo sapiens)): 16.1 µM (active)

O=C(N/N=C/c1ccccc1O)c1ccncc1
Potency [1]: inactive | Potency [2]: 4.22 µM (active) | Potency [3]: 2.98 µM (active) | Potency [4]: 5.96 µM (active) | Potency [12]: inactive | Potency [6]: 29.8 µM (active) | Potency [14]: inactive | Potency [10]: 18.8 µM (active) | Potency [11]: inactive | Potency (Aromatase (Homo sapiens)): 5.96 µM (active)

Cc1[nH]nc2c1N=C(c1ccccc1Cl)c1cc([N+](=O)[O-])ccc1N2
Potency [1]: 19.5 µM (active) | Potency [2]: 0.386 µM (active) | Potency [3]: 0.386 µM (active) | Potency [4]: 0.486 µM (active) | Potency [15]: 43.6 µM (active) | Potency [5]: 27.3 µM (active) | Potency [6]: 19.3 µM (active) | Potency [13]: inactive | Potency [14]: 6.92 µM (active) | Potency [11]: 54.5 µM (active)

CCCCCOC(=O)CCCC
Potency [1]: inactive | Potency [2]: inactive | Potency [3]: inactive | Potency [4]: inactive | Potency [15]: inactive | Potency [12]: inactive | Potency [6]: inactive | Potency [13]: inactive | Potency [7]: inactive | Potency [14]: inactive | Potency [8]: inactive | activation ([9]; at 70.3 µM (top of the series)): -1.52% (inactive) | Potency [10]: inactive | Potency [11]: inactive | Potency (Aromatase (Homo sapiens)): inactive

CCCC(C)c1ccccc1O (stereo not drawn)
Potency [1]: inactive | Potency [2]: 48.6 µM (active) | Potency [3]: 24.3 µM (active) | Potency [4]: 61.1 µM (active) | Potency [12]: inactive | Potency [13]: inactive | Potency [7]: inactive | Potency [14]: inactive | Potency [8]: inactive | Potency [10]: inactive | Potency [11]: inactive

CCN(CC)CCCC(C)Nc1c2ccc(Cl)cc2nc2ccc(OC)cc12 (stereo not drawn)
Potency [1]: inactive | Potency [2]: 5.31 µM (active) | Potency [3]: 5.96 µM (active) | Potency [4]: 6.68 µM (active) | Potency [15]: inactive | Potency [14]: inactive | Potency (Aromatase (Homo sapiens)): inactive

O=C1Cc2cc(CCN3CCN(c4nsc5ccccc45)CC3)c(Cl)cc2N1
Potency [1]: inactive | Potency [2]: 21.1 µM (active) and 10.6 µM (active) | Potency [3]: 33.5 µM (active) and 26.6 µM (active) | Potency [4]: 18.8 µM (active) and 9.44 µM (active) | Potency [15]: inactive | Potency [12]: inactive | Potency [5]: inactive and 16.8 µM (active) | Potency [14]: inactive | Potency [8]: inactive | activation ([9]; at 70.3 µM (top of the series)): 1.77% (inactive) and -23.7% (inactive) | Potency [10]: inactive | Potency [11]: inactive | Potency (Aromatase (Homo sapiens)): inactive

N/C(=N\N=C\c1ccc(Cl)cc1)N/N=C/c1ccc(Cl)cc1
Potency [1]: inactive | Potency [2]: inactive | Potency [3]: inactive | Potency [4]: inactive | Potency [15]: inactive | Potency [12]: inactive | Potency [6]: 29.8 µM (active) | Potency [13]: inactive | Potency [7]: inactive | Potency [14]: inactive | Potency [8]: inactive | activation ([9]; at 70.3 µM (top of the series)): -3.33% (inactive) | Potency [10]: inactive | Potency [11]: inactive | Potency (Aromatase (Homo sapiens)): inactive

CCCCCCCCCCCCCCCC[N+](C)(C)CCN(Cc1ccc(OC)cc1)c1ncccn1
Potency [1]: inactive | Potency [2]: 1.6 µM (active) | Potency [3]: 2.02 µM (active) | Potency [4]: 2.27 µM (active) | Potency [15]: inactive | Potency [12]: inactive | Potency [5]: 11.4 µM (active) | Potency [7]: inactive | Potency [8]: inactive | activation ([9]; at 32.5 µM (top of the series)): -16.9% (inactive) | Potency [11]: inactive | Potency (Aromatase (Homo sapiens)): 12.7 µM (active)

COc1cc(-c2nc(NC(=O)c3cc4cc(C)cc(C)c4n3CC(=O)O)sc2CCC2CCCCC2)c(OC)cc1Cl
Potency [1]: 14.2 µM (active) | Potency [2]: 35.3 µM (active) | Potency [3]: 22.3 µM (active) | Potency [4]: 22.3 µM (active) | Potency [18]: 5.65 µM (active) | Potency [16]: inactive | Potency [5]: 12.5 µM (active) | Potency [6]: 11.2 µM (active) | Potency [13]: inactive | Potency [7]: 3.57 µM [inconclusive] (active) | Potency [14]: 28.3 µM (active) | Potency [11]: inactive | Potency (Aromatase (Homo sapiens)): 25 µM (active)
